How the values were obtained:
Assay in all cases: log2 ratio of Biotin-Ahx-Ub-VS probe labelling (fragment/DMSO); higher = less target engagement (more negative = stronger competition), active = hit call of the paper (q ≤ 0.05, log2 ratio ≤ -1)
Conditions in all cases: compound concentration: 200 uM; treatment time: 3 h
OTUD6B = target: T1, OTUD6B (UniProt Q8N6M0)
T1 sequence (whole entry): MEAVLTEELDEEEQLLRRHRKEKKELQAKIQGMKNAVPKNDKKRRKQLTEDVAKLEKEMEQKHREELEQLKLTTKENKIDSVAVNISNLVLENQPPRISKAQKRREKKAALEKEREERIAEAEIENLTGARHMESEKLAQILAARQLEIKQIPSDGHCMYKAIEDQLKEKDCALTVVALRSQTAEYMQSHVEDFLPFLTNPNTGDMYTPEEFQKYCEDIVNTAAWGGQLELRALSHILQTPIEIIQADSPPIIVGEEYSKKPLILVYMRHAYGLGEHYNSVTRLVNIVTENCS
Method in brief: (§1)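 Global-median-normalised Spectronaut label-free quantities were compared by unpaired t-test, and values are average log2 ratios of fragment over vehicle. Only proteins with ≥2 unique peptides were used. HEK293T lysate (495 µg per sample) was treated in triplicate with fragment at 200 µM or vehicle for 3 h and then with Biotin-Ahx-Ub-VS at 0.5 µM final for 1 h. Labelled DUBs were then NeutrAvidin-enriched, digested with LysC and trypsin, and run by diaPASEF LC-MS/MS.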

OTUD7B = target: T2, OTUD7B (UniProt Q6GQQ9)
T2 sequence (whole entry): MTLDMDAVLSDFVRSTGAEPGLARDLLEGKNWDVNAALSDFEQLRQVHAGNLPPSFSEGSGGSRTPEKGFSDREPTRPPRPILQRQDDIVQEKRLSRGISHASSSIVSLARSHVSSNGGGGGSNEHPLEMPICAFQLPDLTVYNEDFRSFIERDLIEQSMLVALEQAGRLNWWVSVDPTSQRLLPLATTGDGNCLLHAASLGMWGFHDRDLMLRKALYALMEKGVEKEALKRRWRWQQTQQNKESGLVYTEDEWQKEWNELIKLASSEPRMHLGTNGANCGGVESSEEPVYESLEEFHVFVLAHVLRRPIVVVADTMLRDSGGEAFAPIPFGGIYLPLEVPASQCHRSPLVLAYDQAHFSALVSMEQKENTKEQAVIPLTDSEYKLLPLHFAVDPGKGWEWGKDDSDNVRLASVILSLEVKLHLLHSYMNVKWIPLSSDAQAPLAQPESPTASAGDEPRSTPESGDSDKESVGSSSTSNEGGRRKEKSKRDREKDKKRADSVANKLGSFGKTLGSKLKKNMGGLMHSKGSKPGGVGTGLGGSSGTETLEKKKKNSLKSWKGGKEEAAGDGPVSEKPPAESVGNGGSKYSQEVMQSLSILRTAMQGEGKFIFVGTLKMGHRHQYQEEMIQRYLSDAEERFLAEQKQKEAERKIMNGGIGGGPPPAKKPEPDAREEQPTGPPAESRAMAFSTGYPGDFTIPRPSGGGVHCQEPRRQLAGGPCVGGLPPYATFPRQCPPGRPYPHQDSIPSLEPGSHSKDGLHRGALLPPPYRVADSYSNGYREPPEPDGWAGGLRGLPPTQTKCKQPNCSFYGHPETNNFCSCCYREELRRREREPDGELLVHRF
Method in brief: as §1

PRPF8 = PRPF8 (UniProt Q6P2Q9)
Method in brief: as §1

PSMD7 = target: T3, PSMD7 (UniProt P51665)
T3 sequence (whole entry): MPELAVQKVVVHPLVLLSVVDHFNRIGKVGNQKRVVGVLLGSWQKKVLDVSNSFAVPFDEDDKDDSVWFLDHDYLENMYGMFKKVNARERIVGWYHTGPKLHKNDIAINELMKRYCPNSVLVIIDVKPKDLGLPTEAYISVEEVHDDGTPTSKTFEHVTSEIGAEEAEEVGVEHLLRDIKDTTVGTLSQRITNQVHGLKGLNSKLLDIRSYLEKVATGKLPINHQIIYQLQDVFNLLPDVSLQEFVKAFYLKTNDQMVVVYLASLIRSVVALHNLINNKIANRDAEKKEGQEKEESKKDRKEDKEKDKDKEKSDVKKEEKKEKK
Method in brief: as §1

UCHL1 = UCHL1 (UniProt P09936)
Method in brief: as §1

UCHL3 = target: T4, UCHL3 (UniProt P15374)
T4 sequence (whole entry): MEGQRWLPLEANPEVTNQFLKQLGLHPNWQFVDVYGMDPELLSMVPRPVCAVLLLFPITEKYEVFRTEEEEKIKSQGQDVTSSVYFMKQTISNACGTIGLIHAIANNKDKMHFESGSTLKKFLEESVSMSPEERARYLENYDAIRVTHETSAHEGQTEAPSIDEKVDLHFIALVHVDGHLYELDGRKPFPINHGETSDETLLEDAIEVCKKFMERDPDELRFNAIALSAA
Method in brief: as §1

UCHL5 = target: T5, UCHL5 (UniProt Q9Y5K5)
T5 sequence (whole entry): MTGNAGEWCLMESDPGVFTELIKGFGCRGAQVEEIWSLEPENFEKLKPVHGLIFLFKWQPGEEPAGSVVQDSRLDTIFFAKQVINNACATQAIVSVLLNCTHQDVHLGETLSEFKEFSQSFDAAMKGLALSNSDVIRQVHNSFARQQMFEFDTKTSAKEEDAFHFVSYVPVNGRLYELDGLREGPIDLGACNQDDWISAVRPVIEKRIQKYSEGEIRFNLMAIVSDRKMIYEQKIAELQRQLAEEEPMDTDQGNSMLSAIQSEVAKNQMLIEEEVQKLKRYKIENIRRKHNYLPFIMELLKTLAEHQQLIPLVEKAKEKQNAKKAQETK
Method in brief: as §1

USP10 = USP10 (UniProt Q14694)
Method in brief: as §1

USP15 = target: T6, USP15 (UniProt Q9Y4E8)
T6 sequence (whole entry): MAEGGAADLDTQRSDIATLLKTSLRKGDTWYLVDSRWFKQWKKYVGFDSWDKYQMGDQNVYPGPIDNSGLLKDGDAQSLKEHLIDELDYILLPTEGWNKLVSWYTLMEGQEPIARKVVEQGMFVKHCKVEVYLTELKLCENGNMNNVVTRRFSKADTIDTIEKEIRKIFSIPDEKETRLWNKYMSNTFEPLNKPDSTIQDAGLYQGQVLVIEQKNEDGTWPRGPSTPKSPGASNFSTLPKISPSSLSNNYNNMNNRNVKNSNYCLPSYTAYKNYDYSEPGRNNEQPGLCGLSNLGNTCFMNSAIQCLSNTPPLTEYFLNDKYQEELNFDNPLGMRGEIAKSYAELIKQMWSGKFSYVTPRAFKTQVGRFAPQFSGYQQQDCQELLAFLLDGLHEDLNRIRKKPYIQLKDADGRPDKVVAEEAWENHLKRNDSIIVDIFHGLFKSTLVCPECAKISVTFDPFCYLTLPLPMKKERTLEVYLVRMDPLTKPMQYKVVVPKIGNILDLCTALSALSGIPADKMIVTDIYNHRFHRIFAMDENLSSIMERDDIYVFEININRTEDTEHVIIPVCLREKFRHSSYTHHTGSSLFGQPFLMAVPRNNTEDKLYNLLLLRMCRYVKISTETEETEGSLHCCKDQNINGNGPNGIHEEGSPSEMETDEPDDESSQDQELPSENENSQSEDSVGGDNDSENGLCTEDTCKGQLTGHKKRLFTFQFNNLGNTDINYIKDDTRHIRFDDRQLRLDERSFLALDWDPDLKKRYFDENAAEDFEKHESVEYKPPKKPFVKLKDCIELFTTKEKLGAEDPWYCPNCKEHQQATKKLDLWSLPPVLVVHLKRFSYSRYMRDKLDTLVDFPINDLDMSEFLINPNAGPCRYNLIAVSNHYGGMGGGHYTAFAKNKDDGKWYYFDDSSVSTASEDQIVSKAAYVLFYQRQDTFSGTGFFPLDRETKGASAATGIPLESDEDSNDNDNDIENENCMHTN
Method in brief: as §1

USP16 = USP16 (UniProt Q9Y5T5)
Method in brief: as §1

Measured: log2 ratio of Biotin-Ahx-Ub-VS probe labelling

Sequence of USP16 (Q9Y5T5 whole entry, looked up): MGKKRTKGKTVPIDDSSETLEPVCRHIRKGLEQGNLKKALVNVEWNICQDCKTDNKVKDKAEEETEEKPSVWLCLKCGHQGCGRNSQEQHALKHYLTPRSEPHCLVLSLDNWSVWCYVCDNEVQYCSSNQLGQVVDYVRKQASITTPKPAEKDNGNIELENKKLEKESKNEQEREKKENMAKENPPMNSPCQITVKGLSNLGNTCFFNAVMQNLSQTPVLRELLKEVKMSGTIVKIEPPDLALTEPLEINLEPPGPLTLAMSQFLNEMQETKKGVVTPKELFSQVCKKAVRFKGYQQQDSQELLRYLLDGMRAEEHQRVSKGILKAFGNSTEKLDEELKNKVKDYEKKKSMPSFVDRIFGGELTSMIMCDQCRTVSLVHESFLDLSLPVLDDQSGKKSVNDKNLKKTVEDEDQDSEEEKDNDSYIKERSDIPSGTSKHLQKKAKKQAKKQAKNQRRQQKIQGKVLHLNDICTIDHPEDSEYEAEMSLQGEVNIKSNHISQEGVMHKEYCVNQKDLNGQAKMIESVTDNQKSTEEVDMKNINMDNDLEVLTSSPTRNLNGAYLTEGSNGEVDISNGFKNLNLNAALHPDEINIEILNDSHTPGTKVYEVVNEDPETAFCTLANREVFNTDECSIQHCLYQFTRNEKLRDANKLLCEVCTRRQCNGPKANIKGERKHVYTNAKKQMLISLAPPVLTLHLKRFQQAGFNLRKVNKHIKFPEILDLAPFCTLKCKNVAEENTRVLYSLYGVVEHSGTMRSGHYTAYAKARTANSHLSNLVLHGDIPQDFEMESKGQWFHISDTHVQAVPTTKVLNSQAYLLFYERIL
Sequence of USP10 (Q14694 whole entry): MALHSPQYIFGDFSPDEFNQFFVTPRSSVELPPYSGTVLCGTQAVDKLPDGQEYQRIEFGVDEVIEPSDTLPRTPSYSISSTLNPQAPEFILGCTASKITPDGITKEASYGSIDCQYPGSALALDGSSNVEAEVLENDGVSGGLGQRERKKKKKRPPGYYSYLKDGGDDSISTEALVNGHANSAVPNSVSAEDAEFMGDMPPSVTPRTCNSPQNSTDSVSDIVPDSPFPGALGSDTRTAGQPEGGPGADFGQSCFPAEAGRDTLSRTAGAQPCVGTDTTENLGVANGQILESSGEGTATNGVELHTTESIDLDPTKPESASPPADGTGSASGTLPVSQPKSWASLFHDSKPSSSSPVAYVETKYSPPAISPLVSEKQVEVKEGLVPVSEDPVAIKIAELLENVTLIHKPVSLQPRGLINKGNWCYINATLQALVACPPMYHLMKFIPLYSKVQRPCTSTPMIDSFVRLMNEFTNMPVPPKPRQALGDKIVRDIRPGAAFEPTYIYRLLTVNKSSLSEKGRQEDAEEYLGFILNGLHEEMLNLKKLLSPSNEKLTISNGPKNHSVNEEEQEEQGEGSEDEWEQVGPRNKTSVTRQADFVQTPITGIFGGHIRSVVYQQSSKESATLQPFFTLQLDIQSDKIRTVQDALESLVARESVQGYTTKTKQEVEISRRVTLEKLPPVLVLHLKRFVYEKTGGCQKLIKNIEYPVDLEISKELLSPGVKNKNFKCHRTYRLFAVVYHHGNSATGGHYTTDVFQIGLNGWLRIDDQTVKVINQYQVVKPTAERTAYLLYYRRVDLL
Sequence of UCHL1 (P09936 whole entry, looked up): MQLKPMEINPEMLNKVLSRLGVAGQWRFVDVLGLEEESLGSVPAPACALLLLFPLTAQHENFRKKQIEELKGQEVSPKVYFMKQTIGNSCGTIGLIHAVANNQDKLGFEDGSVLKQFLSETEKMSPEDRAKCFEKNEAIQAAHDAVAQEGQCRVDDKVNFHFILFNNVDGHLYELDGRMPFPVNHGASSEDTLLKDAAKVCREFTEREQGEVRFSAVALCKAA

O=C(CCl)N[C@H]1CCS(=O)(=O)c2ccccc21
inactive: OTUD6B -0.0586 | PRPF8 0.0359 | PSMD7 -0.0772 | UCHL3 0.351 | UCHL5 -0.0806 | USP10 -0.109 | USP15 -0.195 | USP16 -0.601
active: OTUD7B -1.71 | UCHL1 -1.5

— the supplement of paper PMC11732987, “Enantioselective OTUD7B fragment discovery through chemoproteomics screening and high-throughput optimisation” (Communications Chemistry, 2025)
